# Article PMC4336329 (PLoS ONE, 2015)
# Screen size: about 310,000 compounds; about 14,000 (4.5%) showed an effect of 50% or more. Effects have a minus sign here. This is one part of a sample in which strong results are shown more often than they occur.
# Target: human ether-à-go-go-related gene (hERG) potassium channel (human, UniProt Q12809)
# Test: primary screen, population patch clamp on CHO cells stably expressing hERG; higher = less effect of the substance
# 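Note: peak tail current of the secondary pulse compared with the same well before compound.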
# Chain of human ether-à-go-go-related gene (hERG) potassium channel (Q12809 whole entry, looked up): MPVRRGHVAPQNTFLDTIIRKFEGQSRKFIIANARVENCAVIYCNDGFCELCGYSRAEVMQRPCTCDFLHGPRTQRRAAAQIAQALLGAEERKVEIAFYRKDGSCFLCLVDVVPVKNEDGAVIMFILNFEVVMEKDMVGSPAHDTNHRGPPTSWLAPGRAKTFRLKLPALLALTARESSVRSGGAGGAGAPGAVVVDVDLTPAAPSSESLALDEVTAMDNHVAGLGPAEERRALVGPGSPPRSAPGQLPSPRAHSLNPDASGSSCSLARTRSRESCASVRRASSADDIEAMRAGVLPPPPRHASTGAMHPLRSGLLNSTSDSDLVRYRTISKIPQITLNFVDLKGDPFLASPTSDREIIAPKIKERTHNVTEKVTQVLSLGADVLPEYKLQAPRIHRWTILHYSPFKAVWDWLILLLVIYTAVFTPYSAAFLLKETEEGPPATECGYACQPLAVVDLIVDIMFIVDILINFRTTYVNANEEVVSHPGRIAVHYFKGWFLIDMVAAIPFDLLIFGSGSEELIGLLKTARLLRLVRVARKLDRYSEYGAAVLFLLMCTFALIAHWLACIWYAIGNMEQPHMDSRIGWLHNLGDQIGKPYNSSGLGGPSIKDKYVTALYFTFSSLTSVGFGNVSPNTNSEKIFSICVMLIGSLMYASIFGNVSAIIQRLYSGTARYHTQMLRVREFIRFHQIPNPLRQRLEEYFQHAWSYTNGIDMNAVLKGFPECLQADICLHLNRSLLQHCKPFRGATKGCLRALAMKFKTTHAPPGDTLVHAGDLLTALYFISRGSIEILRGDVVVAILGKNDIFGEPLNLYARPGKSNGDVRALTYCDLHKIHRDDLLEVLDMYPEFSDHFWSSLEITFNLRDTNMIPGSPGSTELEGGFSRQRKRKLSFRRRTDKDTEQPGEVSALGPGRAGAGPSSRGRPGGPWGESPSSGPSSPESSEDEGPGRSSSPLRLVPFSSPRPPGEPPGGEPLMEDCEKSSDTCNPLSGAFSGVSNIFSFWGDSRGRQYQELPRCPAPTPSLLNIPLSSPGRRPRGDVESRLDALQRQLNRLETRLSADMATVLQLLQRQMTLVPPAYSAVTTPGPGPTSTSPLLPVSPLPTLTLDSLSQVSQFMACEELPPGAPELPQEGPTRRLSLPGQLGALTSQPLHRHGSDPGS
row,SMILES,"hERG current change (%, negative = inhibition) at 10uM [%]"
1,COc1ccc(Cl)cc1NC(=O)Nc1cc(C)on1,0.43
2,Cc1cc(C)nc(-n2nc(C)c(C3(O)C(=O)Nc4ccc(F)cc43)c2N)n1 (stereo not drawn),3.79
3,O=C(c1ccc(Br)o1)N1CCN(Cc2ccccc2Cl)CC1,-12.6
4,Cc1cc(C)n(-c2nc(SCCN(C)C)c3c4c(sc3n2)CCCC4)n1,-53.7
5,COc1ccccc1Cc1noc(COc2cccc(C)c2C)n1,3.03
6,O=[N+]([O-])c1ccc(NC2CCN(Cc3ccccc3)CC2)c2ccncc12,6.01
7,CCOc1ccc(S(=O)(=O)N(CC(=O)NCc2cccnc2)c2ccc(F)cc2)cc1,-72.5
8,COc1ccc(/C=N/n2cnc3c([nH]c4ccccc43)c2=O)cc1CO,11.2
9,Cc1oc(-c2ccc(Cl)cc2)nc1CN1CCCC(C(=O)NCc2cccnc2)C1 (stereo not drawn),-60.8
10,Cc1cccc(NC(=O)N(Cc2cc3cc(C)ccc3[nH]c2=O)CC2COCCO2)c1 (stereo not drawn),6.43
11,CCn1cc(CNCc2cn[nH]c2-c2cc3ccccc3o2)cn1,-14.1
12,CC(=O)Nc1ccc(C(=O)N/N=C/c2ccccc2OCc2ccccc2)cc1,29.2
13,Nc1nc(CN2CCN(Cc3ccccc3)CC2)nc(Nc2ccc3c(c2)OCCO3)n1,-74.8
14,CN(C)S(=O)(=O)c1ccc(C(=O)Nc2cc(S(=O)(=O)Nc3ccccc3Cl)ccc2N2CCCCC2)cc1,25.5
15,O=C(NC(=S)Nc1ccccc1N1CCCCC1)c1cccs1,6.21
16,COc1ccc(C2=NN(C(=O)c3ccco3)C(c3cc4ccccc4nc3Cl)C2)cc1 (stereo not drawn),8.45
17,CCCOC(=O)c1cccc(NC(=O)COc2ccc([N+](=O)[O-])cc2)c1,-26.9
18,CCN(CC)C(=O)c1cc2cc([N+](=O)[O-])ccc2s1,-55.5
19,O=Cc1sc(Nc2ccccc2)nc1Cl,-13.1
20,CC(=O)C1C(c2cccc(F)c2)c2c(n[nH]c2C)CC1(C)O (stereo not drawn),15.7
21,C=CCNC(=O)C12CC3(C)CC(C)(CC(C)(C3)C1)C2,-11.8

row,SMILES,"hERG current change (%, negative = inhibition) at 10uM [%]"
1,COc1ccc(CC(=O)NCc2nnc(SCC(=O)c3ccc(OC)cc3)n2C)cc1,-3.61
2,CCOC(=O)N1CCC(NC(=O)C2CCCN(Cc3nc(-c4cccc(C)c4)oc3C)C2)CC1 (stereo not drawn),-63.6
3,CC1(C)CC(=O)C=C(c2ccc(I)cc2)C1,-2.72
4,COc1ccc(CN2CCCCCC2)cc1,-10.9
5,Cc1cc(NC(=O)Nc2ccc(Cl)c(Cl)c2)n(-c2ccccc2)n1,13.9
6,O=C1c2ccccc2C(=O)N1CCCCN(C(=O)c1cccc([N+](=O)[O-])c1)c1ccc(Cl)cc1,-7.96
7,CC(SC1=Nc2ccccc2C2CC=NN12)C(=O)NC1(C#N)CCCCC1 (stereo not drawn),-19.8
8,CCCC(=O)N1CCN(c2ccc(NC(=O)c3cccs3)cc2)CC1,-18.2
9,COC(=O)C1CCN(Cc2cn(Cc3ccccc3)nc2-c2cc3ccccc3o2)CC1,-75.9
10,Cc1cc(C)nc(OC(C(=O)O)C(OCCc2ccccc2)(c2ccccc2)c2ccccc2)n1 (stereo not drawn),16.3
11,O=C(NCC(O)COc1ccc([N+](=O)[O-])cc1)Nc1ccccc1 (stereo not drawn),-49.4
12,O=S(=O)(c1ccccc1)N1CCC(n2nnc3cc(F)ccc32)CC1,-27.7
13,Cc1nc(NCCc2ccccc2)c(C#N)c(C)c1[N+](=O)[O-],6.5
14,O=C(Nc1ccccc1Oc1cccnc1)C1CCCN(C/C=C/c2ccc(F)cc2)C1 (stereo not drawn),-76.9
15,COc1ccc(N(CC(=O)NCc2ccc3c(c2)OCO3)C(=O)c2csnn2)cc1,-13.6
16,CC(C)c1csc(CN2CCC(CO)(Cc3ccccc3)CC2)n1,-9.39
17,COCCNCCCOc1ccc(Br)cc1Cl.O=C(O)C(=O)O,-31.8
18,O=C(CSc1nnc(NC(=O)c2ccccc2C(=O)O)s1)Nc1ccccc1Cl,24
19,COc1c(C)cc(C(=O)C2CCCN(Cc3cnc(C)s3)C2)cc1C (stereo not drawn),-7.68
20,Cc1cc(NC(=O)c2cccc(S(=O)(=O)N3CCC(C)CC3)c2)no1,0.978
21,C#CCOCCOCCOCCNc1nc(N2CCN(C(=O)CCCCCCCCCCNC(=O)[C@@H](CCC(=O)O)n3cc(CCCCCN)nn3)CC2)nc(N2CCN(C(=O)CCCCCCCCCCNC(=O)[C@H](CO)n3cc(CCCSC)nn3)CC2)n1,11.9
